In the supplement of paper PMC10338343:
± gives the standard deviation.

Tests used:
[1] = system: MILI (PIWIL2) piRISC loaded with piRNA #1 (26 nt); assay: pre-steady-state target cleavage rate (min^-1); guide: piRNA #1 5'p-UGAGGUAGUAGGUUGUAUAGUAUCCA; higher = faster piRNA-guided slicing of the target; settings: auxiliary factor: 500 nM mouse GTSF1;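 further: 1 nM active piRISC with 0.1 nM target library at 33 °C single turnover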
Method in brief: (§1)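 The pre-steady-state cleavage rate was calculated from a burst-and-steady-state fit. Data came from Cleave-'n-Seq, in which […] transcribed, DNA-blocked target RNA library was mixed with 1 nM active affinity-purified piRISC carrying one synthetic guide, with or without 500 nM GTSF1 partner protein, in HEPES–potassium acetate buffer at 33 °C for 0–8 or 0–960 min. Uncleaved targets were sequenced and normalised to depth and to weakly complementary targets, three trials were pooled, and k3 was capped at 0.0001 min^-1.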

[2] = system: EfPiwi piRISC loaded with piRNA #1 (26 nt); assay: pre-steady-state target cleavage rate (min^-1); auxiliary factor: 500 nM Ephydatia muelleri Gtsf1; guide: piRNA #1 5'p-UGAGGUAGUAGGUUGUAUAGUAUCCA; MIWI and MILI are mouse PIWI proteins and EfPiwi is from a freshwater sponge; tags in brackets are library labels; higher = faster piRNA-guided slicing of the target
Method in brief: as §1

Row | Sequence | pre-steady-state target cleavage rate [1] | pre-steady-state target cleavage rate [2]
1 | GGAGACGAUACUUAUACAACCUACUACCUCA | 0.139 ± 0.012 | 0.0473 ± 0.017
2 | GGAGAGGAUACUAUACAACCUACUACACUCA | 0.136 ± 0.019 | 0.00522 ± 0.0018
3 | GGAGACCAAACUAUACAACCUACUACGUCA | 0.042 ± 0.015 | 0.00503 ± 0.0027
4 | GGAGACCAUACUAUACAACCUAUCUACCUCA | 0.0997 ± 0.014 | 0.00419 ± 0.0028
5 | GGAGACGAUACUAUACAACCUAAUACCUCA | 0.103 ± 0.015 | 0.00553 ± 0.0025
6 | GGAGAGGAAAGUAUACAACCUACUACCUCA | 0.0417 ± 0.0061 | 0.00774 ± 0.0044
7 | GGAGACCAUACUAUACAUCCUACUUCCUCA | 0.176 ± 0.03 | 0.00272 ± 0.0026
8 | GGAGACCAUACUAUACAACCUGCUACCUCA | 0.0337 ± 0.0076 | 0.0759 ± 0.029
9 | GGAGAGGAUACUUACAACCUACUACCUCA | 0.125 ± 0.012 | 0.00543 ± 0.0036
10 | GGAGACCUUACUAUACCACCUACUACCUCA | 0.109 ± 0.014 | 0.006 ± 0.003
11 | GGAGUGGAUACUAUACAAGGUACUACCUCA | 0.0661 ± 0.0076 | 0.00342 ± 0.0019
12 | GGAGUGGUUACUAUACAACCUACUAGCUCA | 0.0259 ± 0.0059 | 0.00221 ± 0.001
13 | GGAGACCAUACUUUACUACCUACUACCUCA | 0.129 ± 0.015 | 0.00371 ± 0.0032
14 | GGAGACGUACUAUACAACCUACUACCUCA | 0.154 ± 0.015 | 0.0561 ± 0.022
15 | GGAGACGAUUCUAUACAACGUACUACCUCA | 0.0237 ± 0.0031 | 0.00356 ± 0.0021
16 | GGAGUGGAUACUAUACAACCAACUACCUGA | 0.00303 ± 0.0022 | 0.00303 ± 0.0013
17 | GGAGUGGAUACUAUACAACGAACUACCUCA | 0.00366 ± 0.0017 | 0.00257 ± 0.0018
18 | GGAGACCAUACAAUACUACCUACUACCUCA | 0.158 ± 0.019 | 0.00374 ± 0.0037
19 | GGAGUGGAUACUAUACAACUACUACCUCA | 0.0608 ± 0.0047 | 0.00835 ± 0.0039
20 | GGAGACGAUACUAUACAACCUACUACGACA | 0.131 ± 0.022 | 0.0045 ± 0.0019

Row | Sequence | pre-steady-state target cleavage rate [1] | pre-steady-state target cleavage rate [2]
21 | GGAGUGGAUACUAUACAACCUACUACGACA | 0.0497 ± 0.008 | 0.00539 ± 0.0025
22 | GGAGACCUUACUAUACUACCUACUACCUCA | 0.159 ± 0.014 | 0.00739 ± 0.0039
23 | GGAGUGGAUACUAUACAACGUACAACCUCA | 0.0258 ± 0.0036 | 0.00367 ± 0.0016
24 | GGAGACCUAACUAUACAAGCUACUACCUCA | 0.206 ± 0.02 | 0.00482 ± 0.0028
25 | GGAGACCUAGCUAUACAACCUACUACCUCA | 0.0862 ± 0.027 | 0.00604 ± 0.0058
26 | GGAGUGGAUUCUAUACAACCUACUACCUGA | 0.0905 ± 0.012 | 0.00261 ± 0.002
27 | GGAGUGGAUACUAUACAACGUUCUACCUCA | 0.00599 ± 0.0017 | 0.00461 ± 0.0022
28 | GGAGACGAUACUAUACAACCUACUAGCUGA | 0.0101 ± 0.0055 | 0.00481 ± 0.0027
29 | GGAGACGAUACUAUACAACCUACUACCUGCA | 0.203 ± 0.021 | 0.00933 ± 0.0034
30 | GGAGACGAUUACUAUACAACCUACUACCUCA | 0.147 ± 0.0094 | 0.0159 ± 0.0066
31 | GGAGAGGAUACAAUACAACCAACUACCUCA | 0.00985 ± 0.0026 | 0.00366 ± 0.0019
32 | GGAGACGAUUCUAUACAACCUACUUCCUCA | 0.0941 ± 0.016 | 0.00271 ± 0.0022
33 | GGAGACGAUUCUAUUCAACCUACUACCUCA | 0.231 ± 0.014 | 0.00706 ± 0.0046
34 | GGAGUGGAAAGUAUACAACCUACUACCUCA | 0.118 ± 0.0086 | 0.00841 ± 0.0043
35 | GGAGACGAUACUAUACAACCUCACUACCUCA | 0.00413 ± 0.0033 | 0.0049 ± 0.0024
36 | GGAGUGGUUACUAUACAACCUUCUACCUCA | 0.0099 ± 0.0024 | 0.00361 ± 0.0018
37 | GGAGAGGAUACUAAACAAGCUACUACCUCA | 0.165 ± 0.014 | 0.00412 ± 0.0017
38 | GGAGACGAUACUAUACAACCAACUUCCUCA | 0.00374 ± 0.0027 | 0.00381 ± 0.0022
39 | GGAGACCUUUGAAUACAACCUACUACCUCA | 0.00751 ± 0.0038 | 0.00525 ± 0.0038
40 | GGAGAGGAUACUAUUCAAGCUACUACCUCA | 0.131 ± 0.014 | 0.00323 ± 0.002

Row | Sequence | pre-steady-state target cleavage rate [1] | pre-steady-state target cleavage rate [2]
41 | GGAGUGGAUACUAUACCAACCUACUACCUCA | 0.0424 ± 0.0067 | 0.0596 ± 0.021
42 | GGAGUGGAUACUAUACAACCUACUACUCA | 0.0385 ± 0.0084 | 0.00563 ± 0.0029
43 | GGAGACGAUACUAUAGAACCUUCUACCUCA | 0.00459 ± 0.0021 | 0.00285 ± 0.0016
44 | GGAGAGGAUACUAUACAAGGUACUACCUCA | 0.0284 ± 0.0051 | 0.00404 ± 0.0023
45 | GGAGAGGAUACAAUACAACCUACUACGUCA | 0.0443 ± 0.0068 | 0.00333 ± 0.0019
46 | GGAGACCAUACUAUACAACCUACUACCGCA | 0.203 ± 0.025 | 0.00689 ± 0.0023
47 | GGAGAGGAUACUUUACAACCUAGUACCUCA | 0.0146 ± 0.0048 | 0.00261 ± 0.0016
48 | GGAGUGGAAACUAUACAACCUUCUACCUCA | 0.00517 ± 0.0028 | 0.00484 ± 0.0029
49 | GGAGACCUAUGCAUACAACCUACUACCUCA | 0.0358 ± 0.0081 | 0.0042 ± 0.0037
50 | GGAGACCUAUCUAUACAACCUACUACCUCC [g2:g20:cont:t1C] | 0.106 ± 0.011 | 0.0049 ± 0.0034
51 | GGAGACCUAACUAUACAUCCUACUACCUCA | 0.239 ± 0.028 | 0.00745 ± 0.0028
52 | GGAGAGGAUACUGUACAACCUACUACCUCA | 0.121 ± 0.012 | 0.0789 ± 0.029
53 | GGAGACCAUACUAUACAACCUACGACCUCA | 0.137 ± 0.018 | 0.00282 ± 0.0019
54 | GGAGACCUAUCUAUACAACCUACUACGAGA | 0.0633 ± 0.017 | 0.00279 ± 0.0027
55 | GGAGAGGAUACUAUACAACCUACUACGUCA | 0.058 ± 0.0086 | 0.00636 ± 0.0029
56 | GGAGUGGAUAGUAUACAACCUAGUACCUCA | 0.0556 ± 0.0099 | 0.00264 ± 0.0018
57 | GGAGACCUUACAAUACAACGUACUACCUCA | 0.0135 ± 0.0052 | 0.00409 ± 0.004
58 | GGAGACCUUACUAUACAACCUACUACGAGA | 0.0846 ± 0.02 | 0.00452 ± 0.0025
59 | GGAGACGAUUCUAUACAAGCUACUACCUCA | 0.239 ± 0.01 | 0.00369 ± 0.003
60 | GGAGAGGAAACUAUACAACCUACAACCUCA | 0.122 ± 0.03 | 0.00279 ± 0.0019
